The target of experiment [1] is T1, Aspartate--tRNA(Asp/Asn) ligase (Mycobacterium tuberculosis (strain ATCC 25618 / H37Rv)) (UniProt P9WFW3). Note: in the data most compounds retested in dose-response had high values.
T1 sequence (whole entry): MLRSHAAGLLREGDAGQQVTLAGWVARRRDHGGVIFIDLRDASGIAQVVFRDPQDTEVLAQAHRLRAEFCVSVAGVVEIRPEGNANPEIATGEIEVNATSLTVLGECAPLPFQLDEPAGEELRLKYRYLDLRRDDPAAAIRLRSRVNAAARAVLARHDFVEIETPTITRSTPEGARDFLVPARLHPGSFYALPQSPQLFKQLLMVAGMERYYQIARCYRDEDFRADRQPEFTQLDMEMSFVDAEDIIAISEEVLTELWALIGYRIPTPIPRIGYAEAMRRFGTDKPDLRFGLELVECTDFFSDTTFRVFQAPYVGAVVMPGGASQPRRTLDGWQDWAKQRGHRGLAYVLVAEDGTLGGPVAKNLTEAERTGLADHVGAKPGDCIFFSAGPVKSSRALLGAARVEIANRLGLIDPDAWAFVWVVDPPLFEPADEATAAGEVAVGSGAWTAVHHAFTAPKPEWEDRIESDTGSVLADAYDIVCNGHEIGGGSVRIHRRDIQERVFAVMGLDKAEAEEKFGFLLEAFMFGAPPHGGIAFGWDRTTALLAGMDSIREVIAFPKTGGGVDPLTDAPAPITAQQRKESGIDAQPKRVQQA
The experiment is described as follows: Assay for Asp RNA synthetase-1 from Mycobacterium tuberculosis. Also on record: scale not given: direction of the effect not stated beside the values. Format: functional. The following applies: 30 µM.

The target of experiment [2] is Shiga toxin 2 (Escherichia coli O157:H7) (UniProt P09385+P09386). The experiment is described as follows: E. coli 0.157:H7 Shiga Toxin SOP - stx2 screening assay. Also on record: scale not given: direction of the effect not stated beside the values. In kind it is functional. The following applies: 30 µM.

Take `Cc1c(F)cc(C(=O)O)cc1S(=O)(=O)Nc1cccc(C(F)F)c1`: the values for the Percent Effect in experiment [1] and in experiment [2] were -0.0333% and 12.3%, respectively.
`Cc1cc(CNc2ccc(C(=O)N3CCCC(C)C3)cc2C)no1` (configuration not stated): the values for the Percent Effect in experiment [1] and in experiment [2] were -2.25% and 11.6%, respectively.
As for `CCn1ncc2c1C(COCC1CC1)CN(S(=O)(=O)N(C)C)C2` (configuration not stated), the figures for the Percent Effect in experiment [1] and in experiment [2] were -1.37% and -9.58%, respectively.
Turning to `Cc1noc(C)c1CCC(=O)NC(C)c1nnc2n1CCC2` (configuration not stated), the Percent Effect in experiment [1] was -0.635%; in experiment [2], -3.03%.
Take `Cc1cc(C(=O)NCCN2CCCC(C)C2)nn1C` (configuration not stated): the Percent Effect was -4.16% in experiment [1] and 11.8% in experiment [2].
Take `Cc1ccccc1N1CCN(C(=O)c2ccc[nH]2)C(C)C1` (configuration not stated): the Percent Effect in experiment [1] is -2.33%; in experiment [2], 24.5%.
Regarding `CCCc1nc(C)cc(N2CCC3(CCC(=O)N(CC4CC4)C3)CC2)n1`, the Percent Effect in experiment [1] is 3.82%; in experiment [2] it was -18.5%.
With `O=C(CCC1CCCC1)NCCn1nc(C2CCNC2)c2nccnc21` (configuration not stated), the figures for the Percent Effect in experiment [1] and in experiment [2] were 1.74% and -35.4%, respectively.
As to `COc1ccc2c(O)c(NC(=O)NCC3CC3)cnc2c1`, the Percent Effect is 1.09% in experiment [1] and -13.7% in experiment [2].
The like results for `COc1ccc(OC)c(C2C3=C(COC3=O)Nc3[nH]nc(C)c32)c1` (configuration not stated) were, in that order, -2.76% and -22.3%.
In the case of `COC[C@@H]1CC[C@H]2[C@H](CCN2S(=O)(=O)c2cccc(C)c2)O1`, the Percent Effect is 3.92% in experiment [1] and -4.66% in experiment [2].
In the case of `Cc1ccc(C(=O)N2CCN(CCCSCC#N)CC2)o1`, the Percent Effect in experiment [1] is 3.17%; in experiment [2], -67.1%.
For `O=S(=O)(N1CCCC1)N1CCCCC1CCc1ccccc1` (configuration not stated) the same measures were 1.42% and 10.8%.
With `Cc1nc(CSCCC(=O)NCc2cccnc2N(C)C)cs1`, the Percent Effect in experiment [1] is 1.66%; in experiment [2], -9.97%.
As for `CCN1CCC(c2nc3ccc(NC(C)C)cn3n2)CC1`, the Percent Effect was 2.52% in experiment [1] and 4.27% in experiment [2].
In the case of `CN1CCN(c2ncnc3c2c(C(=O)NC2CC2)c2ccccn23)CC1`, the Percent Effect was 5.32% in experiment [1] and -14.4% in experiment [2].
For `CCCNC(=O)Cn1nc(C(C)C)c2cnn(C(C)(C)C)c2c1=O`, the Percent Effect is -6.33% in experiment [1] and 8.81% in experiment [2].
With `CN(C)C(=O)COC1COC2(CCN(S(C)(=O)=O)CC2)C1` (configuration not stated), the Percent Effect was -4.11% in experiment [1] and -11.5% in experiment [2].
As to `CC(C)OCc1ncn2c1CN(Cc1cccs1)CCC2`, the results for the Percent Effect in experiment [1] and in experiment [2] were 8.33% and -0.247%, respectively.
Consider `CCc1n[nH]c(C2CN(C(=O)c3cnc(C)s3)CCO2)n1` (configuration not stated), for which the Percent Effect is -6% in experiment [1] and -8.48% in experiment [2].
For `O=C(Nc1ccccc1F)N1CCN(Cc2noc(C3CC3)n2)CC1`, the Percent Effect was 1.99% in experiment [1] and -11.6% in experiment [2].
The like results for `Cc1cc(=O)n(CC(=O)NCCC(C)C)c(-c2cccc(Cl)c2)n1` were, in that order, 12.2% and -9.6%.
`CC(C)=CCN1CCC(c2nccn2Cc2cscn2)CC1`: the Percent Effect in experiment [1] was -3.28%; in experiment [2], 22.8%.
The like results for `CCc1nc(C2CCCN2CCc2ccccn2)no1` (configuration not stated) were, in that order, -4.14% and -69%.
For `NC(=O)c1nnn(-c2ccc(Br)cc2)n1`, the Percent Effect in experiment [1] was 3.66%; in experiment [2], -41.8%.
In the case of `COc1ccc(C(=O)N2C[C@@H](CN3CCOCC3)[C@@H](CO)C2)c(C)c1`, the Percent Effect in experiment [1] was -0.54%; in experiment [2], 2.18%.
For `O=C(Cn1ccc2ccc(Br)cc21)NC[C@@H]1CCCN2CCCC[C@H]12`, the Percent Effect was -3.66% in experiment [1] and -42.1% in experiment [2].
For `COc1cccc2cc(CNCc3ccnc(N4CCOCC4)c3)oc12` the same measures were -2.91% and 26.8%.
Regarding `CCn1cnnc1C1CCN(C(=O)c2cnc(C3CC3)s2)CC1`, the Percent Effect is -8.99% in experiment [1] and -7.13% in experiment [2].
For `CC(=O)Nc1cccc(C(=O)Nc2cnc3n2CCCC3)c1`, the Percent Effect in experiment [1] is 2.26%; in experiment [2] it was -9.23%.
For the compound `COc1cc(CNC(=O)NCc2c(C)cc(C)[nH]c2=O)ccc1C`, the figures for the Percent Effect in experiment [1] and in experiment [2] were -3.59% and -4.18%, respectively.
For `CC(C)(C)c1ncc2c(n1)CN(C(=O)c1ccc(-c3nc[nH]n3)cc1)C2` the same measures were -2.37% and -62.9%.
On to `O=C1[C@@H]2CCN(Cc3ccoc3)C[C@@H]2OCCN1c1ccccc1`, for which the results for the Percent Effect in experiment [1] and in experiment [2] were -0.779% and 4.03%, respectively.
With `Cc1cn(CC(=O)NC2CCN(S(C)(=O)=O)CC2)c2ccccc12`, the Percent Effect in experiment [1] is 2.86%; in experiment [2], -10.4%.
On to `CC(C(=O)NCc1ccnc(N2CCN(C)CC2)c1)n1cccn1` (configuration not stated), for which the Percent Effect in experiment [1] was -3.86%; in experiment [2], 6%.
As to `CCNC(c1cccnc1)c1cc(C)cc(C)c1` (configuration not stated), the Percent Effect in experiment [1] was -2.55%; in experiment [2] it was -3.23%.
In the case of `O=C(NCCNc1cnccn1)C1CCN(C(=O)N2CCCC2)CC1`, the results for the Percent Effect in experiment [1] and in experiment [2] were 6.24% and -37.5%, respectively.
In the case of `CCc1csc(C2CCCN(C(=O)C3=NN(CC)C(=O)CC3)C2)n1` (configuration not stated), the Percent Effect in experiment [1] is -5.86%; in experiment [2] it was -21.6%.
As for `c1ccc(OCc2nnc3n2CCN(CC2CCOCC2)C3)nc1`, the Percent Effect was 10.1% in experiment [1] and 7.95% in experiment [2].
The like results for `COc1ccc2cc(C(=O)N3CCCCC3CC(N)=O)[nH]c2c1` (configuration not stated) were, in that order, -1.12% and 4.87%.
For `Cc1ncsc1C(=O)N(C)Cc1ccncc1` the same measures were -4.5% and 27.3%.
As for `Cc1ccc(CN2CCc3ncnc(-c4ccc(F)cc4)c3CC2)o1`, the Percent Effect in experiment [1] is 5.12%; in experiment [2] it was -19.5%.
For `O=C(c1ccc(-n2cccn2)nc1)N1CCC(Nc2cccnn2)CC1`, the Percent Effect in experiment [1] was -2.94%; in experiment [2], 26.9%.
For `CC(C)Nc1nc(N2CCOCC2)nc2c1CN(Cc1ccoc1)CC2`, the values for the Percent Effect in experiment [1] and in experiment [2] were -5.4% and 4.99%, respectively.
`O=C(O)C1(Cc2cc(-c3ccc(F)cc3F)no2)CCOCC1`: the results for the Percent Effect in experiment [1] and in experiment [2] were 0.819% and -13.5%, respectively.
With `C1CC(c2noc(C3CC3)n2)CN(Cc2noc(C3CC3)n2)C1` (configuration not stated), the Percent Effect was -1.05% in experiment [1] and 6.22% in experiment [2].

Values taken from ChEMBL document CHEMBL3988442, “University of Dundee, Small-Polar-MMV Screening Library” (2021).
